This note sets out measurements from PubChem BioAssay (NCI).

Among the test systems are DU-145 prostate; K-562 leukemia; MALME-3M melanoma; MDA-MB-231 breast; RXF 393 renal; SF-268 CNS; SF-295 CNS; SF-539 CNS; UACC-257 melanoma; M14 melanoma; HCT-15 colon; HT29 colon; SNB-75 CNS; SNB-19 CNS; U251 CNS; PC-3 prostate; SK-MEL-5 melanoma; UACC-62 melanoma; LOX IMVI melanoma; SK-MEL-28 melanoma.
Assay in all cases: NCI-60 one-dose screen, 48 h (100 = growth as untreated, 0 = no growth, -100 = all killed)
Holding throughout (settings): 10 µM unless noted

Compounds without any hit were thinned out: in the full panel of roughly 83,000, 20% have a hit.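 Percent growth is the endpoint: 0 to 100 indicates growth inhibition (40 means 60% inhibition), 0 means no net growth, and negative values indicate cell death.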 A number with no mark means an inactive call. Activity calls are given as the source filed them. Rule for the calls: active = growth percent below 10; inactive = the rest.

Regarding `O=C(Cc1ccccc1)Nc1cccc(N=Cc2ccccc2O)c1`, the growth in the assay with DU-145 prostate was 93.1%; in the assay on K-562 leukemia, 98.7%; with MALME-3M melanoma it was 106%; with MDA-MB-231 breast it was 114%; in the assay on RXF 393 renal, 111%; in the assay on SF-268 CNS, 84%. In addition, the growth in the assay on SF-295 CNS was 100%; with SF-539 CNS, 101%; in the assay on UACC-257 melanoma it was 105%; in the assay on M14 melanoma, 107%; with HCT-15 colon, 102%; in the assay with HT29 colon it was 113%. The growth is 73.8% in the assay on SNB-75 CNS; 99.2% with SNB-19 CNS; 94.3% in the assay on U251 CNS; 93.4% in the assay with PC-3 prostate; 106% in the assay with SK-MEL-5 melanoma; 101% in the assay with UACC-62 melanoma. For the same molecule, the results for the growth in the assay with LOX IMVI melanoma and in the assay with SK-MEL-28 melanoma were 100% and 111%, respectively.
Take `COc1ccc(/C=C/C(c2cc(OC)c(OC)c(OC)c2)n2ccnc2)cc1O` (centres undefined): the growth in the assay on DU-145 prostate was 37.8%; with K-562 leukemia, 13.6%; with MALME-3M melanoma, 57.7%; in the assay on MDA-MB-231 breast, 53%; with RXF 393 renal, 33.1%; in the assay with SF-268 CNS, 56.1%. The growth in the assay on SF-295 CNS is 16.6%; with SF-539 CNS, 23.1%; in the assay with UACC-257 melanoma, 34.2%; in the assay with M14 melanoma, 18.6%; in the assay on HCT-15 colon, 24.9%; with HT29 colon it was 71%. In addition, the growth in the assay with SNB-75 CNS is 20%; in the assay on SNB-19 CNS, 47.3%; in the assay on U251 CNS, 27.1%; with PC-3 prostate, 25.3%; in the assay with SK-MEL-5 melanoma it was 17%; in the assay on UACC-62 melanoma, 36.4%. Also, the values for the growth in the assay with LOX IMVI melanoma and with SK-MEL-28 melanoma were 46.1% and 58.9%, respectively.
In the case of `O=C(C1=Cc2cc3ccccc3n2Cc2cnnn21)c1ccc(O)cc1`, the growth was 89.9% in the assay with DU-145 prostate; 11% in the assay with K-562 leukemia; 57.8% in the assay on MALME-3M melanoma; 75.5% in the assay on MDA-MB-231 breast; 59% in the assay with RXF 393 renal; 71.9% in the assay on SF-268 CNS. Besides, the growth in the assay with SF-295 CNS was 56.9%; in the assay on SF-539 CNS, 61.5%; in the assay on UACC-257 melanoma it was 84%; in the assay with M14 melanoma it was 24.9%; in the assay with HCT-15 colon, 37.3%; with HT29 colon, 27.3%. The growth with SNB-75 CNS was 31%; with SNB-19 CNS, 63.2%; in the assay with U251 CNS it was 53.5%; in the assay with PC-3 prostate, 62.4%; in the assay with SK-MEL-5 melanoma, 54.2%; with UACC-62 melanoma, 32.9%. Also, the growth was 50.6% in the assay on LOX IMVI melanoma and 66.8% in the assay on SK-MEL-28 melanoma.
For the molecule `Nc1nc2c(c3ncccc13)C(c1cccc(Cl)c1)Cc1ncccc1-2` (centres undefined), the growth with DU-145 prostate was 21.5%; in the assay with K-562 leukemia, 14%; in the assay with MALME-3M melanoma it was 67.7%; with MDA-MB-231 breast it was 28.8%; in the assay with RXF 393 renal, 10.7%; in the assay with SF-268 CNS, 45.6%. The growth with SF-295 CNS is 0.813% (active); with SF-539 CNS, -19.9% (active); in the assay on UACC-257 melanoma, 63.6%; with M14 melanoma, 6.41% (active); with HCT-15 colon, 22.2%; in the assay with HT29 colon, 2.28% (active). Moreover, the growth is 32.5% with SNB-75 CNS; 21.1% in the assay with SNB-19 CNS; 16% in the assay on U251 CNS; 18.3% with PC-3 prostate; 29.3% with SK-MEL-5 melanoma; 22.1% in the assay with UACC-62 melanoma. Also, the growth with LOX IMVI melanoma is 36.8%; in the assay on SK-MEL-28 melanoma it was 63.9%.
As for `N[C@H]1CCC[C@@H]1NCCCCN1C(=O)c2cccc3cc([N+](=O)[O-])cc(c23)C1=O`, the growth was 29.9% in the assay on DU-145 prostate; 25.2% in the assay on K-562 leukemia; 73% with MALME-3M melanoma; 39.5% in the assay with MDA-MB-231 breast; 44.1% in the assay with RXF 393 renal; 36.5% in the assay on SF-268 CNS. Moreover, the growth in the assay on SF-295 CNS is 66.6%; in the assay with SF-539 CNS, 38.1%; in the assay on UACC-257 melanoma, 72.7%; with M14 melanoma, 76.8%; in the assay with HCT-15 colon it was 63.5%; in the assay with HT29 colon, 14.2%. Moreover, the growth in the assay on SNB-75 CNS is 46.7%; in the assay with SNB-19 CNS, 46.2%; in the assay on U251 CNS, 42.1%; with PC-3 prostate, 40.7%; with SK-MEL-5 melanoma it was 70.2%; with UACC-62 melanoma it was 72.2%. For the same molecule, in the assay on LOX IMVI melanoma, the growth is 22.8%.
`COc1cc(/C=N/Nc2ccc(Br)cc2)cc(OC)c1OC`: the growth with DU-145 prostate was 63.1%; in the assay on K-562 leukemia it was 9.82% (active); with MALME-3M melanoma, 55.5%; in the assay on MDA-MB-231 breast, 47.5%; with RXF 393 renal it was 102%; in the assay with SF-268 CNS, 52.5%. Also, the growth in the assay on SF-295 CNS was 60.9%; with SF-539 CNS it was 63.5%; in the assay on UACC-257 melanoma, 84.6%; in the assay on M14 melanoma, 18.4%; in the assay on HCT-15 colon, 18.9%; with HT29 colon it was 29.2%. In addition, the growth is 87.5% in the assay with SNB-75 CNS; 91.6% in the assay with SNB-19 CNS; 65.5% in the assay on U251 CNS; 60.9% in the assay on PC-3 prostate; 85% with SK-MEL-5 melanoma; 36.8% in the assay on UACC-62 melanoma. The growth in the assay on LOX IMVI melanoma was 13.5%; in the assay with SK-MEL-28 melanoma, 82.1%.
For `C=C1C(=O)O[C@H]2[C@H]1CC/C(COC(=O)/C=C/C(=O)OC/C1=C/CC[C@@]3(C)O[C@H]3[C@H]3OC(=O)C(=C)[C@@H]3CC1)=C\CC[C@@]1(C)O[C@@H]21`, the growth with DU-145 prostate was 25.4%; in the assay with K-562 leukemia, 5.18% (active); in the assay with MALME-3M melanoma it was -27.3% (active); with MDA-MB-231 breast, -7.25% (active); with RXF 393 renal, -11.3% (active); with SF-268 CNS, 90.3%. In addition, the growth in the assay on SF-295 CNS was 115%; in the assay on SF-539 CNS, 82.2%; with UACC-257 melanoma it was 60.3%; in the assay with M14 melanoma it was 27.5%; with HCT-15 colon it was 13.1%; in the assay with HT29 colon, 8.88% (active). For the same molecule, the growth in the assay with SNB-75 CNS was 95.2%; with SNB-19 CNS, 90.5%; in the assay with U251 CNS it was 76%; with PC-3 prostate, 61.1%; in the assay with SK-MEL-5 melanoma, 83.1%; with UACC-62 melanoma it was 55.1%. Besides, the growth in the assay on LOX IMVI melanoma is 3.81% (active); in the assay on SK-MEL-28 melanoma it was 51.8%.
